# The campaign covered roughly 69,000 compounds. About 8,600 (12%) showed an effect of 50% or more. Only a selection was taken, and strong results are over-represented in it overall.
# System: Plasmodium berghei
# Assay: Screen against P. berghei liver stage (PbLuc), transformed with Luciferase, at 10uM
# Type: functional, HepG2
# Conditions: tested at 10 uM
row,Compound,INHIBITION [%]
1,O=C1N(CC2CC2)CCCC1(O)CN1CCc2[nH]ncc2C1 (stereo unspecified),79.1
2,CN(Cc1nc2ccccc2o1)C1CCCN(c2cccnn2)C1 (stereo unspecified),28.8
3,O=C(c1ccc(Cl)s1)N1CCC2(COc3ncccc3S(=O)(=O)N2)C1 (stereo unspecified),2.69
4,COc1ccc(CN2C[C@H]3CC[C@@H](C2)N(Cc2snnc2C)C3)cc1,73.5
5,Cn1nc(C(=O)N2CCOCC2)c2c1CN(CC1CCC1)C2,53
6,O=C(C1SCCc2ccccc21)N1CCC(O)CC1 (stereo unspecified),50.8
7,CN1CCC(N2CC[C@H](c3nc4ccc(C(F)(F)F)cc4[nH]3)C2)CC1,24.3
8,Cc1ccccc1C1(C(=O)NCCN2CCOCC2)CCOCC1,-33.5
9,CS(=O)(=O)NCc1cn2c(n1)CN(C(=O)c1ccc[nH]1)CC2,27.3
10,CCc1noc(CN2CCCC(Cn3nc(C)nc3C)C2)n1 (stereo unspecified),18.2
11,O=C(C1CC(=O)N(c2ccccc2Br)C1)N1CCCCCC1 (stereo unspecified),21.8
12,Cc1ccc2[nH]c(C(=O)N3CCCC3Cn3cccn3)cc2c1 (stereo unspecified),16.8
13,Cc1nnc(NC(=O)CN2CCc3nn(C(C)C)c(=O)cc3C2)s1,-18
14,Cc1cccc(OC2CCN(Cc3ncc[nH]3)CC2)c1,53.2
15,Cc1cc(C(=O)N2CCN(Cc3ccsc3)CC2)n(C)n1,-3.2
16,Cc1ccccc1-c1noc(CN2CCC(N3CCNC3=O)CC2)n1,88.2
17,c1cc(CN2CCCC3(CCN(CC4CCCO4)CC3)C2)n[nH]1 (stereo unspecified),47.5
18,CN(CC(=O)NC(Cc1ccsc1)c1cccnc1)Cc1ccccn1 (stereo unspecified),26.1
19,CC(C)Oc1ncccc1CNC(=O)N1CCC(n2cccc2)CC1,-69
20,O=C(NCC1OCCc2cn(CC3CCOCC3)nc21)c1ccsc1 (stereo unspecified),49.3
21,Cc1ccnc(C2CCN(S(=O)(=O)c3cn(C)cn3)CC2)n1,-10.5
22,CCc1n[nH]c(C2CN(C(=O)c3cc(C4CC4)on3)CCO2)n1 (stereo unspecified),-3.58

row,Compound,INHIBITION [%]
1,CCc1nc2ccccc2c(=O)n1CC1(O)CCN(S(C)(=O)=O)CC1,52.9
2,CC1CN(C)CCN1Cc1cccc(C(=O)NCc2ccco2)c1 (stereo unspecified),-5.9
3,CCOCC1(CNCc2cc(O)c3cc(C)ccc3n2)CC1,35.4
4,Cc1n[nH]c2c1C(c1ccc(F)cc1)SCC(=O)N2 (stereo unspecified),23.5
5,N#Cc1ccc(C(=O)NCC2(N3CCOCC3)CCCC2)nc1,10.8
6,Cc1cnn(CCNCC(O)c2ccc(F)c(F)c2)c1 (stereo unspecified),7.21
7,COC(=O)c1ccc(-c2noc(CN(CCO)Cc3cccs3)n2)cc1,51
8,Cc1cccc(CN2CCc3[nH]nc(C(=O)N4CCNC(=O)C4)c3C2)n1,49.7
9,Cc1nn(CC(C)C)c(N(C)C)c1CNCc1cccnc1N(C)C,43.7
10,CC1c2ncc(COCC3CC3)n2CCN1C(=O)c1ccnnc1 (stereo unspecified),-27
11,Cn1nc(CN2CCCCC2)c2c1CN(C(=O)c1cccc(Cl)c1)C2,-41.8
12,COc1cccc(COCC(=O)N2CCCC(n3cncn3)C2)c1 (stereo unspecified),-24.2
13,CCS(=O)(=O)N1CCc2ccc(NC(=O)Nc3cccc(SC)c3)cc21,88.4
14,CC(C)OCc1ccc(CNC(=O)NC2(CO)CCCC2)cc1,46.1
15,Cc1noc(C)c1-c1cncc(C2CCCN2Cc2ncc[nH]2)n1 (stereo unspecified),47.2
16,CS(=O)(=O)N1CCCC12CCCN(C(=O)c1ccnnc1)C2 (stereo unspecified),26.4
17,O=C1CCC(c2ccccc2)=NN1CN1CCCCCC1,25.3
18,c1csc(CN2CCC3(CCCN3CC3CC3)CC2)n1,33
19,O=C(Nc1cccnc1-n1cc(Cl)cn1)C1CC1,41.5
20,Cc1nnnn1CCC(=O)N1CCC2(CCC(=O)N(CC3CC3)C2)CC1,8.38
21,CS(=O)(=O)N1CCOCC2(CCN(c3ccccn3)C2)C1 (stereo unspecified),5.96
22,O=C(Cn1c(=O)n(Cc2ccco2)c2ncccc21)NC1CC1,39.7

row,Compound,INHIBITION [%]
1,CNc1cc(C2CCN2c2ncccn2)nc(C)n1 (stereo unspecified),15.5
2,Cc1nc(Nc2nccs2)cc(C2CCCN2)n1 (stereo unspecified),5.05
3,CCC=C(C)C(=O)N1CSCC1C(=O)N(C)CCc1ccncc1 (stereo unspecified),-16.7
4,CCCN1CCC2(C1)c1ccccc1S(=O)(=O)N2C (stereo unspecified),13.7
5,CCCc1nnc2sc(CC3CN(Cc4ccccc4)CCO3)nn12 (stereo unspecified),59.2
6,CC(=O)N1CCc2nnc(C3CCCCN3CC3CCCCC3)n2CC1 (stereo unspecified),42.4
7,CC(=O)Nc1cc(CCC2CCN(C(=O)c3ccccn3)CC2)ccn1,10.35
8,CN(C)C(=O)N1CCC2(CC1)NC(=O)c1ccccc12,-13.9
9,COc1ccc(CN(C)c2ncc(S(N)(=O)=O)s2)c(OC)c1,-28.2
10,CCCn1nc(C)c(CN(CCN(C)C)Cc2ccccn2)c1C,13.7
11,Cn1ccc2cc(C(=O)Nc3nc[nH]n3)ccc21,11.6
12,O=C1NCCN1C1CCN(CCOc2ccccc2Cl)CC1,22.6
13,CC(=O)N1CCC2(CC1)CC(N1CCOCC1)c1ccc(C)cc12 (stereo unspecified),-39.2
14,O=C(NCc1ccc(Br)c(F)c1)Nc1cn[nH]c1,4.97
15,CCOC1CCN(C(=O)CN(C)c2cnccn2)CC1,26.083
16,CN(C)CCCNC(=O)c1ccccc1NC(=O)c1cc(Cl)ccc1Cl,27.6
17,CCCc1noc(CCCC(=O)N2CCCC2c2cnn(C)c2)n1 (stereo unspecified),64.7
18,Cn1cc(CN2CCOC(c3nccnc3-c3cccc(F)c3)C2)cn1 (stereo unspecified),23
19,CCCn1ncc2c(C(=O)Nc3cnn(CC)c3C)cc(C3CC3)nc21,-9.98
20,N#Cc1cccc(CN2CC[C@@H]3CO[C@@H](CN4CCCC4)[C@@H]3C2)c1,23.3
21,CS(=O)(=O)CC(=O)N1C[C@H]2CCC[C@@]2(COCc2ccccn2)C1,25
22,CCN(C(=O)CN1CCCN(c2nc(C)ns2)CC1)C1CC1,68.5

row,Compound,INHIBITION [%]
1,O=C(c1cncc(Br)c1)N1CCCc2c(F)cc(F)cc21,0.705
2,O=c1[nH]c2c(c(=O)n1C1CCCCC1)CCC2Nc1ccc(Cl)cc1 (stereo unspecified),46.5
3,O=C(NCc1nn(-c2ccccc2)c2c1CCC2)N1CCCC(O)C1 (stereo unspecified),-49.4
4,O=C(NC1CCC1)[C@H]1C[C@@H]2[C@@H](C1)OCCN2CC1CC1,36.4
5,NC(=O)c1ccc(N2CCCCC2)c(NC(=O)c2ccc(Br)cc2)c1,39.5
6,Cc1cc(C)nc(C2CCN(C(=O)CCn3nnc4ccccc43)C2)n1 (stereo unspecified),22
7,CC(C)(C)C(=O)NCC(=O)NCC1CCCS1 (stereo unspecified),91.1
8,Cc1cc(CN(C)C(C(=O)O)c2ccc(C(C)(C)C)cc2)on1 (stereo unspecified),58.4
9,CCN1CCCC1CN(Cc1cc[nH]n1)CC1CCN(CCOC)CC1 (stereo unspecified),45
10,COCC(C)N(C)C(=O)CCc1c(C)nc2c(C#N)cnn2c1C (stereo unspecified),63.8
11,Cc1cnn(CCC(=O)N2CCCC(c3nc(C)c(C)s3)C2)c1 (stereo unspecified),-7.35
12,O=C(Nc1cnccn1)[C@@H]1CCO[C@@H]2CCN(Cc3ccsc3)C[C@@H]21,12.4
13,CC(=O)N1CCC(C(=O)NCc2cc[nH]n2)(c2ccccc2)CC1,-11.9
14,CC[C@@H](CO)Nc1cc(-c2cn[nH]c2)ncn1,50.1
15,CCN(CC)S(=O)(=O)N1CCCC(c2nccn2Cc2ccncc2)C1 (stereo unspecified),70.1
16,Cc1nc(C)n(C2CCCN(C(=O)c3sccc3C)C2)n1 (stereo unspecified),-19.6
17,NC(=O)C1CCN(Cc2cc3c(cc2Br)OCCO3)C1 (stereo unspecified),71.3
18,Cc1cnn(CC2CCCN2C(=O)c2ccc(Cl)cc2F)c1 (stereo unspecified),3.73
19,CCOc1ncccc1C(=O)N1CCCC1c1c(C)nn(C)c1OC (stereo unspecified),32.4
20,CSCC[C@H](N)c1nnc(SCc2cc(C)ccc2C)o1,12.5
21,Cc1cccc(COC[C@@H]2CC[C@H]3[C@H](CCN3Cc3ccco3)O2)n1,43.5
22,Cc1cc(CN2CCC(N(C)Cc3noc(C4CC4)n3)C2)on1 (stereo unspecified),19.5

row,Compound,INHIBITION [%]
1,COc1ccc(CN2CCCC2)cc1Oc1ccc(NC(C)=O)cc1,-5.47
2,CS(=O)(=O)N[C@@H]1CN(Cc2ccccc2)C[C@@H]2CCCO[C@@H]21,-57.7
3,Cc1nc(NCCN2CCCC2=O)cc(C2CN(C(C)C)CCO2)n1 (stereo unspecified),25
4,CN(Cc1cn2c(n1)CN(C(=O)c1ccc[nH]1)CC2)Cc1ccco1,7.31
5,COc1ccnc(CNc2nc(C)nc3ccsc23)c1,76.9
6,COCCC(=O)NC1CCN(CC2(c3cccc(F)c3)CCCC2)CC1,12.3
7,O=C1CC2(CCN(CCO)CC2)CN1Cc1cc(F)cc(F)c1,60.1
8,O=C(c1ccncc1)N1CCCn2c(CN3CCCC3)nnc2C1,35.7
9,N#Cc1cc(NC(=O)c2ccccc2)ccc1N1CCC(O)CC1,-4.86
10,CNC(=O)COc1ccccc1CNC1CCc2nc(C)nn2C1 (stereo unspecified),-24.4
11,CCOc1cccc(C(C(=O)O)N(C)Cc2cc(C)no2)c1 (stereo unspecified),-24.6
12,COCCN1C2(CCN(C(=O)c3cccs3)C2)c2ccccc2S1(=O)=O (stereo unspecified),8.03
13,N[C@H]1CN(C(=O)CCc2ccccn2)C[C@@H]1c1ccccc1,37.6
14,O=c1[nH]c2nc(NCC3CCCO3)ncc2c(=O)n1-c1cccc(F)c1 (stereo unspecified),-26.2
15,CN1CCN(C)c2cc(NC(=O)c3cc[nH]n3)ccc2C1,43.1
16,Cc1ccc(C2=CCN(C(=O)C3CCN(C)C(=O)C3)CC2)cc1 (stereo unspecified),-14.7
17,CN1CCN([C@@H]2CCN(Cc3cccc(-n4cccn4)c3)C[C@H]2O)CC1,22.9
18,Cc1cc(C2CCCN2Cc2nc3c(cnn3C)c(=O)[nH]2)on1 (stereo unspecified),27.6
